# Test results: PubChem BioAssay
# Tested on: Sam68 (KHDRBS1)
# Test: Sam68 small-molecule binders, primary screen, biochemical, small-molecule microarray, 635 nm fluorescence (AID 1125);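 note: score merges 667 nm channel intensity with signal to noise over triplicate slides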
# Settings: small-molecule microarray binding, higher = more signal
row,SMILES,composite z-score
1,C[C@@H]1ON(c2ccccc2)[C@H](c2ccccc2)[C@H]1C(=O)N1C(=O)OC[C@H]1Cc1ccccc1,0.885
2,COCCCNC(=O)[C@@H]1c2ccccc2C(=O)N(c2ccc(C)cn2)[C@H]1c1ccc(CO)cc1,-1.42
3,CC(=O)NCCCC[C@@H]1NC(=O)[C@H]2C[C@@H](C(=O)NCCCCCN)[C@@H](c3cccc(OCCO)c3)N2C1=O,0.993
4,C=CCOC(=O)[C@@H]1[C@H]2C(=O)O[C@H](c3ccccc3)[C@H](c3ccccc3)N2[C@H](c2ccc(OCCOC(=O)[C@H]3C[C@H]4C(=O)N[C@@H](Cc5ccccc5)C(=O)N4[C@H]3c3cccc(OCCO)c3)cc2)[C@@]12C(=O)Nc1ccc(I)cc12,1.31
5,O=C(Nc1cc(Br)ccc1C(=O)NCc1cccc(O)c1)c1ccccc1,0.778
6,CC(C)CCC[C@@H](C)[C@H]1CC[C@@]2(C)C3=C(CC[C@]12C)[C@@]1(C)CC[C@H](OC(=O)C(C)(C)C)C(C)(C)C1CC3 (stereo not given in full),0.657
7,COC(=O)[C@@]1(Cc2ccccc2)[C@H]2c3cc(C(=O)N(C)C)n(Cc4ccc(O)c(OC)c4)c3C[C@H]2CN1C(=O)c1ccccc1,0.507
8,CC(C)C[C@H]1NC(=O)[C@H](C)NC(=O)[C@@]23C(=O)N[C@@H](Cc4ccccc4)C2[C@H](C)[C@@]2(C)O[C@H]2C3/C=C/C/C=C\CNC1=O (stereo not given in full),0.371
9,NCCCCCCNC(=O)[C@H]1C[C@H]2C(=O)N3CCC[C@H]3C(=O)N2[C@H]1c1ccc(O)cc1,0.644
10,COC(=O)C(CC#Cc1ccc2c(c1)[C@]1(C(=O)N2)[C@H](c2ccc(OCCO)cc2)N2[C@H](c3ccccc3)[C@H](c3ccccc3)OC(=O)[C@H]2[C@@H]1C(=O)O)C(=O)OC,1.28
11,O=C1O[C@H](c2ccccc2)[C@H](c2ccccc2)N2[C@H]1[C@@H](C(=O)N1CCN(c3ncccn3)CC1)[C@]1(C(=O)Nc3ccc(C#CCCO)cc31)[C@H]2c1ccc(OCCO)cc1,1.3
12,NC(=O)NCC#Cc1ccc2c(c1)[C@]1(C(=O)N2)[C@H](c2ccc(OCCO)cc2)N2[C@H](c3ccccc3)[C@H](c3ccccc3)OC(=O)[C@H]2[C@@H]1C(=O)N1CCCCCCC1,1.23
13,CN(C)C(=O)[C@@]1(CCS(=O)(=O)c2ccccc2)N=C(c2ccc(OCCCO)cc2)O[C@H]1c1ccccc1CN=[N+]=[N-],1.3
14,COc1ccc(CCNC(=O)[C@@H]2c3ccccc3C(=O)N(Cc3ccccc3C(F)(F)F)[C@H]2c2ccc(CO)cc2)cc1,0.501
15,O=C1O[C@H](c2ccccc2)[C@H](c2ccccc2)N2[C@H]1[C@@H](C(=O)NC[C@H](O)c1ccccc1)[C@]1(C(=O)Nc3ccccc31)[C@H]2c1ccccc1OCCO,0.772
16,C=C(CCCC)/C(=C/C[C@H](OC(=O)c1ccncc1)c1ccc(CO)o1)c1cc(C(=O)OC)ccc1OC,1.31
17,CCCCCCCCCCC(O)C1C=CC2C(=O)NC(=O)C2N1Nc1ccccn1 (stereo not given),-0.182
18,COC(=O)[C@@]1(Cc2ccc(OC)cc2)[C@H]2c3cc(C(=O)N4CCCC4)n(Cc4ccc(C)o4)c3C[C@H]2CN1C(=O)c1ccccc1,0.762

row,SMILES,composite z-score
1,C=C(/C(=C/C[C@@H](OC(=O)c1ccncc1)c1cccc(OCCO)c1)c1cc(C(=O)OC)ccc1OC)C(C)C,1.21
2,CCOC(=O)C[C@H]1[C@H](OC(=O)Cc2ccc3c(c2)OCO3)[C@@H](NC(=O)c2ccccc2)c2cc(OCCCO)ccc2N1C(=O)c1ccccc1,0.425
3,CCCC=C(CCC)[C@@H](NS(=O)(=O)c1ccccc1)c1ccc(C(F)(F)F)cc1,1.32
4,C=C[C@H](C)[C@H](OC(=O)Nc1ccc(SC)cc1)c1ccc(O)c2ccccc12,-0.581
5,CC1(C)[C@@H]2CC(C(O)C3C=CC4C(=O)N(c5ccccc5)C(=O)C4N3Nc3ccccc3F)=C[C@@H]1C2 (stereo not given in full),1.29
6,COC(=O)c1ccc(OC)c(/C=C\CC(CCc2ccccc2)OC(=O)c2ccncc2)c1 (stereo not given),0.0029
7,O=C1C2C=CC(C(O)c3ccc(Br)cc3)N(Nc3ccccc3)C2C(=O)N1c1ccccc1 (stereo not given),0.668
8,COCCOC(=O)N1C(=O)[C@@]2(c3cc(C#Cc4ccc(OC)cc4)ccc31)[C@H](C(=O)N1CCc3cc(OC)c(OC)cc3C1)[C@H]1C(=O)O[C@H](c3ccccc3)[C@H](c3ccccc3)N1[C@@H]2c1ccc(OCCO)cc1,1.23
9,C=CCC(OC(C)=O)[C@@H]1[C@@H](N(Cc2ccc(-c3cccc(C(F)(F)F)c3)o2)C(=O)c2cccc3ccccc23)c2cc(OCCCO)ccc2N1C(=O)c1ccc(-c2ccccc2)cc1 (stereo not given in full),-0.407
10,CCCN1C(=O)[C@@]2(Cc3ccccc3)N=C(c3ccc(OCCCO)cc3)O[C@H]2c2ccccc21,1.3
11,O=C1c2ccccc2[C@](Cc2ccccc2I)(C(=O)NCC(F)(F)F)[C@H](c2ccc(CO)cc2)N1Cc1ccccc1,1.18
12,COc1ccc([Si](C)(C)[C@@H]2[C@@H](CC(=O)N(CCO)Cc3ccccc3)O[C@]3(C(=O)N(C)c4c(Br)cc(C)cc43)[C@H]2C)cc1,0.649
13,CCOC(=O)C[C@H]1[C@H](OC(=O)Cc2ccc3c(c2)OCO3)[C@@H](NC(=O)c2ccccc2)c2cc(OCCCO)ccc2N1C(=O)c1ccc2ccccc2n1,0.679
14,COC(=O)[C@]1(Cc2ccccc2CN=[N+]=[N-])N=C(c2ccc(OCCCO)cc2)O[C@@H]1c1ccccc1,-0.776
15,CN(C)CCCC[C@@H]1NC(=O)[C@H]2C[C@@H](C(=O)NCCCCCCNC(=O)CS)[C@@H](c3ccc(O)cc3)N2C1=O,0.457
16,O=C(O)[C@]1(CCS(=O)(=O)c2ccccc2)N=C(c2ccc(OCCCO)cc2)O[C@@H]1c1ccccc1,0.541
17,C=CCC(OC(C)=O)[C@@H]1[C@@H](N(Cc2cccc3ccccc23)C(=O)c2ccc(C)cc2)c2cc(OCCCO)ccc2N1C(=O)c1ccc2ccccc2c1 (stereo not given in full),-0.044
